# Many of the other results were omitted from the sample, so hits are more common in it than they were.
# DT40 TDP1 no CPT: qHTS for Inhibitors of human tyrosyl-DNA phosphodiesterase 1 (TDP1): qHTS in cells in absence of CPT. DT40 Tdp1-/- hTDP1 cells, no CPT, ATP luminescence, 48 h. Potency, µM (titrated, usually from 46.2 µM), for the others: top-dose activity change, negative = growth inhibition, most hits filed as inhibitors. 420,000 tested, 15% active. AID 686978, 2013; note: potency is the fitted concentration of half-maximal effect; nearly all actives have a fitted effect of over 55% in size
#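 No-CPT arm: Tdp1-/-;hTDP1 DT40 cells (400/well) plus compounds, incubated ≥48 hr at 37 °C. Readout CellTiter-Glo luminescence.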
# HT1080-NT tox: kills 2HG-producing HT-1080-NT fibrosarcoma cells | HT-1080-NT fibrosarcoma viability, CellTiter-Glo ATP luminescence, 48 h | Potency, µM (titrated, usually from 46.1 µM), for inactives: at the highest dose activity, negative = less viability, most hits filed as cytotoxic | 360,000 tested, 1.6% active;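 note: NT is the 2HG producing partner of a matched IDH1 knockdown line; potency is the fitted concentration of half-maximal effect; 0% = DMSO-treated cells and -100% = media-only wells without cells; nearly all actives have a fitted effect of over 55% in size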
#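 A 48-hour cytotoxicity screen used HT-1080-NT cells plated 2 hours before compound delivery. ATP-based CellTiter-Glo luminescence measured viability, normalized to DMSO and no-cell controls.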
# IL-1B inflam inh: inhibitors of inflammasome signaling (IL-1 beta secretion) | THP-1 LPS/ATP IL-1B secretion, AlphaLISA, 16 h; hits give low values | activity change, % at 57.5 µM | 360,000 tested, 4.7% active | AID 743279; in the data active = activity change below about -50%; inconclusive = mostly about -30% to -49%
#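 THP-1 cells pretreated 1 hr with compounds (up to 57.5 uM final), then stimulated with LPS (250 ng/mL final) plus ATP (1.25 mM final); secreted IL-1B measured by AlphaLISA after 16 hr, decreased signal indicating inhibition.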
# DT40 TDP1 CPT: growth inhibition of DT40 Tdp1-/-;hTDP1 cells with camptothecin (screen for TDP1 inhibitors). chicken DT40 Tdp1-/-;hTDP1 cells + 20 nM CPT, ATP luminescence, 48 h. Potency, µM (top dose mostly 46.2 µM), without a hit: top-dose activity change, negative = growth inhibition, usual class: inhibitors. 420,000 tested, 12% active. AID 686979; note: potency is the fitted concentration of half-maximal effect; nearly all actives have a fitted effect of over 55% in size
#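 Cell growth measured by CellTiter-Glo luminescence after a minimum 48 h, 37 C compound exposure with 20 nM CPT in Tdp1-knockout DT40 cells stably expressing hTDP1, seeded 400/well; qHTS titration format.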
# ALOX12 inh: blocks human arachidonate 12S-lipoxygenase; P18054; purified 12hLO, xylenol orange hydroperoxide absorbance; Potency, µM (titrated, usually from 108 µM), inactives show at the top dose activity change, negative = inhibition, hits mostly inhibitors; 580,000 tested, 1.1% active; AID 1671190; note: potency is the fitted concentration of half-maximal effect
# Target sequence (P18054 whole entry, looked up): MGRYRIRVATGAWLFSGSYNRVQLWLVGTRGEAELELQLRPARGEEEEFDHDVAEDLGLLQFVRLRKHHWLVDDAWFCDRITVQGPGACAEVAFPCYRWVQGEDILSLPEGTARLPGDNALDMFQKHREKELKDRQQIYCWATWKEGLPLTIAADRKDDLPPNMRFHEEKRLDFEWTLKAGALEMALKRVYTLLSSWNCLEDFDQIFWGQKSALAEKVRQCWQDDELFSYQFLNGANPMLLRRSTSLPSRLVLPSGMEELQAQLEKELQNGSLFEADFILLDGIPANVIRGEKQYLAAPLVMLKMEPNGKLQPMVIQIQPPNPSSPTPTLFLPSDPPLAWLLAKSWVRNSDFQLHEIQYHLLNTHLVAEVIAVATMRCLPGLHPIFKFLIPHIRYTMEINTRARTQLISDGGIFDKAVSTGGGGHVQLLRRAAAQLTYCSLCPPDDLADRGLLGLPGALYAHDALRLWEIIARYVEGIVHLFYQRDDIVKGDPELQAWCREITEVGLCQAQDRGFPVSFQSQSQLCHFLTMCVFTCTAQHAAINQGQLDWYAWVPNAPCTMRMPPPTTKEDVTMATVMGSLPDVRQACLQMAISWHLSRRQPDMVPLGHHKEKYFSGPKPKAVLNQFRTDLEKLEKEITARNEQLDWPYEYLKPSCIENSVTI
#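 Hydroperoxide product was detected by ferrous iron/xylenol orange as the 573 to 405 nm absorbance ratio. Arachidonic acid at 40 uM (final) was turned over for 30 min at room temperature by 150 nM human 12hLO, pH 7.0 Hepes buffer, after 15 min compound preincubation.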
# HT1080 IDH1KD tx: kills HT-1080 cells with IDH1 knockdown; HT-1080 IDH1 knockdown viability, ATP luminescence, 48 h; Potency, µM (highest dose often 46.1 µM), for the others: at the top dose activity, negative = toxicity, usual class: cytotoxic; 360,000 tested, 2% active; AID 686971;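 note: potency is the fitted concentration of half-maximal effect; 0% = DMSO wells and -100% = cell-free medium wells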
#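 In this qHTS, HT-1080 cells depleted of IDH1 are exposed for 48 h at 37 °C to compound titrations. Toxicity is scored from CellTiter-Glo luminescence, with DMSO as full viability and medium alone as none.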
# Starred values were filed as active, the others as inactive; u = inconclusive; x = no result shown; [ ] = dose if it differs, or a comment. Unless noted, calls come from the whole dose curve; as a rule, active = well fitted curve in the direction sought with a large enough effect; inconclusive = small, poorly fitted or top-dose-only effect, or another doubt; inactive = no such curve, though single readings can be large; an effect the other way counts as inactive or inconclusive. Unless noted, % is set by controls: 0 for no effect and ±100 for the full control effect.
SMILES,DT40 TDP1 no CPT,HT1080-NT tox,IL-1B inflam inh,DT40 TDP1 CPT,ALOX12 inh,HT1080 IDH1KD tx
O=C(NCC(F)(F)F)C1CN(c2ccccc2)C(=O)N1 (stereo not drawn),x,x,x,x,-7%[176 µM],x
CNC(=O)c1cccn1-c1ccsc1C(=O)OC,18µM*,28%,-1,u,1%,16%
CC1(C(=O)NCc2ccccc2)CCC(=O)N1Cc1ccccc1Cl (stereo not drawn),x,x,x,x,16%,x
Cc1cccc(NC(=O)CN2CCN(C(=O)c3ccc(OCc4cn5ccccc5n4)cc3)CC2)c1C,9.2µM*,-8%[9.24 µM],u,18µM*,11%,-2%
CC1Cc2ccccc2N1C(=O)CSc1nnc(-c2ccccc2)c(-c2ccccc2)n1 (stereo not drawn),u,-20%,u,21µM*,1%,-9%
CC(=O)N/C(=C/c1cccnc1)C(=O)O,x,x,x,x,2%,x
Cc1cccc(N2CCN(C(=O)CNC(=O)c3ccccc3)CC2)c1C,u,-25%,-2,-11%,-3%,u
COc1ccc(-c2csc3nc(-c4ccccc4OC)oc(=O)c23)cc1,23µM*,u,x,21µM*,-11%,u
O=C(c1cn(-c2ccccc2)nn1)N(Cc1cccnc1)C1CCNCC1,x,x,x,x,48%,x
Cn1nc(-c2ccc(OCC(=O)Nc3ccc(Cl)cc3)cc2)c2ccccc2c1=O,21µM*,x,x,u,-7%,x
CCOc1ccc(C(C(=O)NCC2CCCO2)N(Cc2cccc(OC)c2)C(=O)c2snc(C(N)=O)c2N)cc1 (stereo not drawn),u,-5%,-5,2%,61%,-1%
CO[C@H]1C(=O)N(C(C)C)[C@H]1C1CCN(C(=O)c2c[nH]c3ccccc23)CC1,x,x,x,x,38%,x
O=C(C[C@@H]1C[C@@H]2c3cc(NS(=O)(=O)c4ccc(F)cc4)ccc3O[C@@H]2[C@@H](CO)O1)NC1CCCCC1,18µM*,-10%,-11,u,u,-3%
Cc1ccc(SCCNC(=S)Nc2ccc(F)cc2)cc1,x,x,x,x,50µM*,x
O=S(=O)(c1ccccc1)N1CCN(S(=O)(=O)c2ccccc2)CC1,-1%,x,x,17%,x,x
COc1cc(/C=C/C(=O)OCC(=O)N2CCN(S(=O)(=O)c3ccc(C)cc3C)CC2)cc(Cl)c1OC,18µM*,6%,1,u,-5%,6%
c1ccc(COc2ncnc3c2ncn3CCCN2CCN(c3ccccn3)CC2)cc1,16µM*,-11%,-26,u,-3%,-1%
O=C(Nc1ccc(-c2nc3ncccc3o2)cc1)c1ccc(Br)o1,u,0%,-55*,u,u,-9%
Cc1cc(Br)cn2c(Cc3ccsc3)c(-c3ccco3)nc12,u,16µM*,-7,u,u,23µM*
CCc1ccc(NC(=O)NC(C(=O)N2CCc3ccccc32)c2ccccc2)cc1 (stereo not drawn),x,x,x,x,5%,x
COc1cc(-c2nc3nc(C)cc(C)n3c2Nc2ccc(Cl)cc2)ccc1O,u,x,x,u,-7%,x
Cc1ccccc1N(C(=O)c1snc(C(N)=O)c1N)C(C(=O)NCC1CCCO1)c1ccc(F)cc1 (stereo not drawn),10µM*,-13%,19,15µM*,6%,-6%
O=C(c1cc(-c2cccc(O)c2)on1)N1CCN(C(c2ccccc2)c2ccccc2)CC1,13µM*,u,-53*,21µM*,15%[57.4 µM],u
O=S(=O)(c1ccccc1C(F)(F)F)N1CCN(S(=O)(=O)c2ccccc2C(F)(F)F)CC1,-18%,6%[9.24 µM],0,u,3%,-2%
Cc1ccc2[nH]c(=O)c(CN(CC3CCCO3)C(=S)Nc3ccccc3)cc2c1 (stereo not drawn),15µM*,-4%,-24,13µM*,u,-11%

# High-throughput results from PubChem BioAssay.
